# From PubChem BioAssay (NCI)
# About 83,000 compounds went through this panel and 20% of them were active in at least one assay; those are over-represented in the sample as a whole.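 96-well plates, one dose, 48 hours. Percent growth reported; active if below 10.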 Unmarked numbers belong to inactive results. Calls of active or inactive are those of the source.
# Assays:
# Test in all cases: NCI-60 one-dose screen, 48 h (100 = growth as untreated, 0 = no growth, -100 = all killed)
# K-562 leukemia = conditions: 10 µM unless noted
# MALME-3M melanoma = conditions: 10 µM unless noted
# MDA-MB-231 breast = conditions: 10 µM unless noted
# RXF 393 renal = conditions: 10 µM unless noted
# SF-268 CNS = conditions: 10 µM unless noted
# SF-295 CNS = conditions: 10 µM unless noted
# SF-539 CNS = conditions: 10 µM unless noted
# UACC-257 melanoma = conditions: 10 µM unless noted
# M14 melanoma = conditions: 10 µM unless noted
# HCT-15 colon = conditions: 10 µM unless noted
# HT29 colon = conditions: 10 µM unless noted
# SNB-75 CNS = conditions: 10 µM unless noted
# SNB-19 CNS = conditions: 10 µM unless noted
# U251 CNS = conditions: 10 µM unless noted
# SK-MEL-5 melanoma = conditions: 10 µM unless noted
# UACC-62 melanoma = conditions: 10 µM unless noted
# LOX IMVI melanoma = conditions: 10 µM unless noted
# SK-MEL-28 melanoma = conditions: 10 µM
# SK-MEL-2 melanoma = conditions: 10 µM unless noted
# PC-3 prostate = conditions: 10 µM unless noted
Compound,growth (K-562 leukemia),growth (MALME-3M melanoma),growth (MDA-MB-231 breast),growth (RXF 393 renal),growth (SF-268 CNS),growth (SF-295 CNS),growth (SF-539 CNS),growth (UACC-257 melanoma),growth (M14 melanoma),growth (HCT-15 colon),growth (HT29 colon),growth (SNB-75 CNS),growth (SNB-19 CNS),growth (U251 CNS),growth (SK-MEL-5 melanoma),growth (UACC-62 melanoma),growth (LOX IMVI melanoma),growth (SK-MEL-28 melanoma),growth (SK-MEL-2 melanoma),growth (PC-3 prostate)
CCOC(=O)c1ccc(N=Cc2sc(=O)[nH]c2O)cc1,103%,91.2%,95.5%,102%,88.3%,94.1%,94%,96.9%,97.9%,99.1%,104%,84.9%,91.9%,97.3%,99.8%,91.2%,93.6%,105%,94.5%,–
O=C1/C(=C\c2ccc[nH]2)c2ccccc2N1c1ccccc1,90.9%,103%,84.4%,105%,101%,104%,94%,110%,109%,82.7%,105%,84.7%,–,99.3%,90.5%,77%,96.4%,96.7%,106%,90.9%
Oc1[nH]c2ccccc2c1N=Nc1nnc2n1N=C(c1ccccc1)CS2,77.7%,103%,88.6%,82.4%,69.1%,99.9%,82.6%,79.6%,99.1%,105%,72.5%,65.1%,–,50.4%,95.6%,99.8%,93.4%,97%,87.6%,81%
CCCc1c(C)c2sc(=O)[nH]c2[nH]c1=O,107%,108%,105%,107%,99.6%,108%,96.7%,103%,108%,103%,110%,99.1%,101%,99.5%,100%,105%,100%,110%,108%,–
COc1ccc(CCN2C(=O)CCSC2=S)cc1OC,80.9%,101%,106%,90.7%,97.1%,98.7%,89.7%,96.6%,105%,86.2%,107%,84.7%,103%,97.2%,94.6%,94.6%,91.1%,98.2%,102%,–
COc1ccc(C2=NN(/C=C3\SC(=O)NC3=Nc3ccc(F)cc3)C(c3ccc(F)cc3)C2)cc1 (configuration not stated),94.3%,94.3%,93.8%,96%,97.9%,90.8%,106%,103%,104%,98.9%,98.8%,96.5%,95.1%,94.1%,92%,95.4%,97.6%,103%,102%,–
O=C(CN1C(=O)/C(=C\c2ccc(Cl)cc2)SC1=S)Nc1ncc(Cc2ccc(Cl)cc2)s1,105%,99.4%,104%,110%,97.4%,101%,94.3%,104%,102%,103%,110%,88.6%,102%,100%,95.7%,99.9%,92.9%,106%,105%,–
CCOc1ccc(Nc2ccnc3cc(Cl)ccc23)cc1,9.05% (active),-25.2% (active),-31.6% (active),3.65% (active),22.7%,-53% (active),24.4%,-33.6% (active),14.7%,17.2%,1.61% (active),1.25% (active),–,4.87% (active),-12.5% (active),21.9%,-22.3% (active),31.1%,-40.5% (active),4.74% (active)
